PABP FP inh – blocks human PABP binding to poly(A) RNA | AID 2014 | P11940 | calls only at 35 µM | fluorescence polarization | hit rate 1% among 290,000;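 note: calls also rest on retests at 20 µM and on dose response follow-up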
Target sequence (P11940 whole entry, looked up): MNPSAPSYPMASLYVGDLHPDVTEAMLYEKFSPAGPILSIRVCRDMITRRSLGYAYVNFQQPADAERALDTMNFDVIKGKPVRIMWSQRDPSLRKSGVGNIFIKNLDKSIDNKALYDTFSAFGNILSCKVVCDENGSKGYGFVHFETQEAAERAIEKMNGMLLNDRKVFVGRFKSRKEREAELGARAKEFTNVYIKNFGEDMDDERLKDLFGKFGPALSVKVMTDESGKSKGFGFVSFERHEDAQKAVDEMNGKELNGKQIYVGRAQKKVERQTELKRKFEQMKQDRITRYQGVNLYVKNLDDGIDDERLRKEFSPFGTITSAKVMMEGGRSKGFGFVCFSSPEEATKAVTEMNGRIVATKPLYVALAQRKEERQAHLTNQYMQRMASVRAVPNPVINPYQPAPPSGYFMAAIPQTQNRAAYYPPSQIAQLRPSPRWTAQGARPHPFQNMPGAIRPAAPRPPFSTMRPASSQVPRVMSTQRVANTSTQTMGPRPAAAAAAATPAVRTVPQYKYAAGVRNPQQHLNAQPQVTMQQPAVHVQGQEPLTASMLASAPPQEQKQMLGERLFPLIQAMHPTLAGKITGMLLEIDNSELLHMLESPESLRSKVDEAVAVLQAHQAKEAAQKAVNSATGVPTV
eIF4H FP inh – inhibitors of RNA binding by human eIF4H | hit rate 0.94% among 290,000 | inhibition, % at 35 µM | AID 2012 | Q15056 | eIF4H fluorescence polarization binding assay;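 note: calls also rest on retests at 20 µM and on dose response follow-up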
ABCB6 inh 2 – blocks the human ABCB6 transporter. Q9NP58. fluorescence ratio to DMSO, % at 10 µM. K562-ABCB6 porphyrin accumulation, flow cytometry, 1 h; active compounds read low. hit rate 0.19% among 360,000;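 active = fluorescence ratio to DMSO below 75%, the collection mean minus 3 SD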;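 note: signal is porphyrin accumulated inside mitochondria; 100% equals median channel fluorescence of DMSO control wells; lower ratio means ABCB6 inhibition with less porphyrin fluorescence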
PHOSPHO1 block – inhibitors of human PHOSPHO1 phosphatase. Q8TCT1. recombinant PHOSPHO1, absorbance phosphatase assay. inhibition, % at 13.3 µM. hit rate 1.1% among 290,000. AID 1565; in the data active = inhibition above about 60%
AI-2 QS modul – modulates the Vibrio harveyi AI-2 quorum sensing system | Vibrio harveyi JMH597 AI-2 luminescence/OD600 ratio, 9 h; active compounds read low; strain lacks LuxN and CqsS sensors; 0 = neutral-control median | activity change, % at 7.5 µM | hit rate 0.4% among 300,000; in the data active = activity change below about -75%, passing the limit was not always enough;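 note: luminescence divided by OD600 gain over 9 h not by final OD600 alone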
MLLE-PAM2 inh – blocks PAM2 peptide binding to the PABP1 MLLE domain | inhibition, % at 20 µM | GST-MLLE / FITC-PAM2 fluorescence polarization | P11940 | hit rate 0.36% among 360,000; in the data active = inhibition above about 35%, passing the limit was not always enough;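 note: plate controls were DMSO wells with GST-MLLE for no effect and wells lacking GST-MLLE protein for full effect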
* = called active by the depositor; i = inactive; ? = inconclusive; · = no result shown; + = active, no number. An excerpt weighted towards active compounds, which were near 2.6% of everything screened. Unless noted, the rule behind the calls is not given here.

SMILES	PABP FP inh	eIF4H FP inh	ABCB6 inh 2	PHOSPHO1 block	AI-2 QS modul	MLLE-PAM2 inh
O=C(/C=C/c1ccco1)Nc1ccccc1C(=O)Nc1cccc(C(=O)O)c1	+	?	101	28	12	4
C[C@H](NC(=O)Nc1ccccc1F)C(=O)O	i	11	97	28	26	9
O=S(=O)(c1ccc(=S)[nH]c1)N1CCOCC1	·	·	96	·	·	46*
Cc1cc(=O)[nH]c(SCn2nnc3ccccc3c2=O)n1	i	-11	98	-11	23	43*
Cc1c(C(=O)NCc2ccc(C(F)(F)F)cc2)sc(=O)n1Cc1ccc(S(=O)(=O)N(C)C)cc1	·	·	93	·	·	1
Cn1nnnc1SCc1csc(Nc2ccccc2)n1	i	7	91	95*	21	-4
O=C(Nc1ccc(F)cc1)c1csc(Cc2ccccc2)n1	i	5.5*	98	12	11	-7
C[n+]1cccc(C2C(C#N)=C(N)Oc3c2ccc2ccccc32)c1 (stereo not given)	+	32	100	-53	19	-63
Cc1ccc(NC(=S)Nc2ccccn2)cc1C	i	1	98	-35	23	40*
N/C(=N\c1nc(C(F)(F)F)cc(=O)[nH]1)Nc1ccc(Cl)cc1	i	-6	·	-14	23	·
CC(C(=O)c1ccc(Br)cc1)[n+]1cccc(NC(=O)c2ccccc2)c1 (stereo not given)	i	-12	108	-7	20	7
CC[n+]1c(/C=C/Nc2ccccc2)oc2ccccc21	i	59	277	101*	8	-135
COc1cc(NC(=O)c2ccco2)c(OC)cc1NC(=O)CSc1ncc(-c2ccc(F)cc2)[nH]1	i	1	95	74*	31	25
CCOC(=O)C1=C(N)n2c(s/c(=C/c3ccco3)c2=O)=C(C(=O)OC)C1c1ccco1 (stereo not given)	+	83*	102	-22	4	3
CC(=O)Nc1cc2c3ccccc3ccc2c2ccccc12	·	·	74*	·	·	-2
COc1cc(NC(=O)c2ccccc2)c(OC)cc1NC(=O)Cc1cccs1	i	58*	103	26	33	-20
CCN(CC)S(=O)(=O)c1cccc(-c2nnc(SCC(=O)c3cc(C)n(C)c3C)o2)c1	+	100	92	80*	-11	-132
Cc1ccsc1C(=O)OCC(=O)N1CCN(C(=O)c2ccco2)CC1	i	0	93	63*	12	3
O=C1/C(=C\c2ccc(-c3ccccc3Cl)o2)SC(=S)N1CC1CCCO1 (stereo not given)	?	?	104	81*	39	-78
COc1ccccc1N1C(=O)CC(Sc2n[nH]c(-c3cccc(C)c3)n2)C1=O (stereo not given)	i	-5	103	81*	21	30
CCNC(=O)C1CCCN(C(=O)C(c2ccccc2)c2ccccc2)CC1 (stereo not given)	·	·	93	·	·	2
O=C1CCCC2=C1C(c1ccc(O)c(O)c1)Nc1ccc3ncccc3c12 (stereo not given)	+	74*	109	43	14	-12
COc1cccc(OC)c1/C(O)=C(\C#N)c1nc2ccccc2[nH]1	i	2	102	60*	8	0
COc1ccc2cc(C(c3nnnn3CCc3ccccc3)N3CCCC(C)C3)c(=O)[nH]c2c1 (stereo not given)	i	-10	102	82*	22	0
O=C(CSc1ncccc1-c1nc2ccccc2[nH]1)NC1CC1	i	-3	89	13	44	0
SMILES	PABP FP inh	eIF4H FP inh	ABCB6 inh 2	PHOSPHO1 block	AI-2 QS modul	MLLE-PAM2 inh
CC1(C(=O)Nc2cccc3ccccc23)CCN1C(=O)C1(c2ccccc2)CCCC1 (stereo not given)	·	·	91	·	·	-15
Cc1snc2sc(C(=O)c3ccc(Br)cc3)c(N)c12	i	14	97	86*	-2	-4
O=C(NC(=S)Nc1ccccc1N1CCCCC1)c1ccco1	i	2	100	14	21	43*
CC(C(=O)c1ccc(Br)cc1)[n+]1cccc2ccccc21 (stereo not given)	+	90	558	24	-1	-28
CCOC(=O)c1c(NC(C)=O)sc2c1CCC(C=O)=C2Sc1ccccc1	i	-1	145	91*	28	26
Brc1ccc(-c2csc(/N=C/N3CCOCC3)n2)cc1	i	1	101	4	14	3
CC(O)/C=C/c1cccc[n+]1C (stereo not given)	+	14	103	84*	·	-117
COc1cccc(-c2cnc(C(O)c3cc(C)cc(C)c3)[nH]2)c1 (stereo not given)	·	·	95	·	·	17
Cc1ccccc1OCC(=O)Nc1ccc(S(=O)(=O)N2CCCC2)cc1	·	·	85	·	-79*	-5
CCN(CC)Cc1cc(Oc2ccc(O)c(CN(CC)CC)c2)ccc1O	·	·	94	·	·	2
O=c1c2c(-c3cccs3)csc2[nH]c(=S)n1-c1ccccc1	i	24	95	67*	25	7
CN(C)c1ccc(C=C2SC(=S)N(Cc3ccco3)C2=O)cc1	·	·	i	·	·	i
CCOC(=O)c1ccc(N2C(=O)CC(Sc3nnc(C)s3)C2=O)cc1 (stereo not given)	i	5	98	100*	32	15
CCc1ccc(C(N)=S)cc1	?	-7	92	16	2	41*
CC(=O)OCC(O)C1(O)CCC2C3CCC4=CC(=O)CCC4(C)C3C(O)CC21C (stereo not given)	·	·	107	·	·	-11
COc1ccc(CNC(=O)c2ccc3nc(C)c(N(C)Cc4ccc(NC(C)=O)cc4)n3c2)cc1	·	·	97	·	·	-3
COCCn1c(-c2ccco2)csc1=Nc1cccnc1	i	4	98	98*	7	33
CC1(C(=O)NS(=O)(=O)c2ccc(Cl)cc2)CCN1C(=O)Cc1ccccc1Cl (stereo not given)	·	·	105	·	·	6
N#C/C(=C/c1ccc(N2CCCCC2)o1)c1cccc(F)c1	+	87*	162	0	-2	-105
Cc1nn(CCc2n[nH]c(=S)n2C)c(C)c1Br	i	14	91	85*	20	10
CC(=O)c1ccc(NCC(=O)N2CCN(c3ccccc3)CC2)cc1	i	21	99	98*	·	-79
Cc1ccc(S(=O)(=O)CC(=O)Nc2nnc(C(C)(C)C)s2)cc1	i	9	94	14	5	38*
CCOC1CCCc2oc(-c3ccc(N(C)C)cc3)c(C(=O)OC)c21 (stereo not given)	·	·	97	·	·	·
CCOC(=O)C1CCN(S(=O)(=O)c2ccc(OC)c(OC)c2)CC1	i	-6	102	26	11	-11
